# Shown are actives, neighbours in structure and some others; about 4.8% of the full set was active somewhere.
# ATXN viability = reduces viability in counter-screen for ATXN expression inhibitors; S2 cells (HEK-293 line with an ATXN2-luciferase reporter) viability, CellTiter-Fluor protease fluorescence, 24 h; Potency, µM (doses to about 56.7 µM), usual class: cytotoxic; 0.49% of 400,000 active; AID 651635; also: potency is read from the fitted curve at half-maximal effect; nearly all actives have a fitted effect of over 40% in size
# D3 ag = D3 dopamine receptor (human) agonism. D3R DiscoveRx beta-arrestin cells, luminescence, 90 min. max activation, %. 0.58% of 410,000 active; in the data active = max activation above about 30%; also: 0% is about no effect
# Target sequence (P35462 whole entry, looked up): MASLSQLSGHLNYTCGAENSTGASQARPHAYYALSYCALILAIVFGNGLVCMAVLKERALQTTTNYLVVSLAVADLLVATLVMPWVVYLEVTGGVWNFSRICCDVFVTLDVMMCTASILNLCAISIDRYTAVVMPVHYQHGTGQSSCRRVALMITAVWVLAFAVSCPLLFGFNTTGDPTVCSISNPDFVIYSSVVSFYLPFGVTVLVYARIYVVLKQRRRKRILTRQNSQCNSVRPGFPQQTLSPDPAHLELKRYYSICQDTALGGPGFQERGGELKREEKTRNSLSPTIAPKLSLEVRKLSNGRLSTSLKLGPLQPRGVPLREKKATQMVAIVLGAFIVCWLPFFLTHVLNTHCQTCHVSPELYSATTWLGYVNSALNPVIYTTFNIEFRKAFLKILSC
#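 Agonist mode: compounds and dopamine controls were applied to plated cells for 90 min at 37 degrees C after an overnight attachment at 1500 cells/well. Luminescent read-out followed 30 - 60 minutes at room temperature with DiscoveRx detection reagent.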
# D3 antag = antagonists of human D3 dopamine receptor; 2.5% of 360,000 active; D3R cells, DiscoveRx beta-arrestin luminescence, antagonist mode; stronger effect = lower value; max response, negative = inhibition, %; P35462; in the data active = max response below about -50%; inconclusive = no clear call, values can overlap the other calls; also: % is scaled to controls: 0 for no effect and ±100 for the full control effect
#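 Cells plated overnight at 1500 cells/well, then exposed to library compounds with dopamine controls for 90 minutes at 37 degrees C. DiscoveRx reagent added for 30–60 minutes at room temperature; luminescence read, quantitative HTS format.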
# ATXN2 expr inh = ATXN2 expression inhibition; Potency, µM (titrated, usually from 57 µM), without a hit: top-dose activity change, negative = inhibition, hits mostly inhibitors; 0.72% of 360,000 active; HEK-293 ATXN2-luciferase reporter, luminescence, 24 h; also: potency is read from the fitted curve at half-maximal effect; % is scaled to controls: 0 for no effect and ±100 for the full control effect; nearly all actives have a fitted effect of over 55% in size
#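 qHTS (up to 57 uM final) was run with 24 h compound exposure of reporter cells at 37 °C. Each well was multiplexed: SteadyGlo luminescence measured ATXN2-luciferase expression after a fluorogenic Gly-Phe-AFC viability readout (25 uM final).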
# TGFb SMAD3 inh = blocks TGF-b signaling. HepG2 CAGA-GFP TGF-b/SMAD3 reporter, GFP fluorescence, 18 h; TGF-beta stimulated, 500 pg/mL final. Potency, µM (series often up to 46.1 µM), for the others: at the highest dose activity, negative = inhibition, hits mostly inhibitors. 1.2% of 410,000 active. AID 588855; also: potency is read from the fitted curve at half-maximal effect; % is scaled to controls: 0 for no effect and ±100 for the full control effect; nearly all actives have a fitted effect of over 65% in size
#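 GFP signal (ex488/em500-530) from TGF-beta-stimulated HEPG2 CAGA-GFP cells, 500 pg/mL final, 18 h at 37 degrees C in DMEM plus 1% FBS, normalized to unstimulated and DMSO-stimulated controls.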
# HepG2 tox = kills HepG2 cells in TGF-b inhibitor counter-screen; 0.76% of 410,000 active; AID 588856; HepG2 CAGA-GFP viability, ATP luminescence, 18 h; Potency, µM (top dose mostly 46.1 µM), inactives show at the top dose activity change, negative = cytotoxicity, actives largely listed as cytotoxic; also: potency is read from the fitted curve at half-maximal effect
#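 HepG2 CAGA-GFP cells (1000/well, DMEM with 1% FBS) received compound, then TGF-beta at 500 pg/mL final, and were incubated 18 hours at 37 degrees C. Viability was read by CellTiter-Glo luminescence. Media-only wells were set as complete cell-killing and DMSO as no toxicity.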
# * hit, by the source's call; i = inactive; ? = inconclusive; . = not tested or not shown; ! = not active in a repeat. Unless noted, calls follow the shape of the dose curve; as a rule, active = well fitted curve in the direction sought with a large enough effect; inconclusive = small, poorly fitted or top-dose-only effect, or another doubt; inactive = no such curve, though single readings can be large; an effect the other way counts as inactive or inconclusive.
SMILES,ATXN viability,D3 ag,D3 antag,ATXN2 expr inh,TGFb SMAD3 inh,HepG2 tox
COc1ccc(Nc2nc(N)nc(CSc3nc(C)cc(C)n3)n2)cc1,i,-11,-61*,2%,12%,-14%
CN[C@@H]1CN(c2ccc3c(=O)c(C(=O)O)cn(-c4nccs4)c3n2)C[C@@H]1OC,.,.,.,11µM*,.,.
O=C(Nc1ccc(N2CCN(C(=O)c3ccco3)CC2)c(Cl)c1)c1c(F)c(F)c(F)c(F)c1F,?,4,22,28µM*,?,-20%
O=C1NC(=S)SC1=Cc1ccccc1Cl,i,38*,16,21%,-14%,-33%
O=C(CS(=O)(=O)c1cccc2nsnc12)NCc1ccc(Cl)cc1,.,-14,.,.,-2%,2%
CCOC(=O)c1ccc(NC(=S)N(CCCN2CCCC2)Cc2cccs2)cc1,i,-13,-21,-11%,?,-2%
CCc1c(C2(O)CCCCC2)[nH]c2cnccc12,i,-7,-53*,-9%,-1%,-26%
Cc1c(C(=O)NC2CCS(=O)(=O)C2)oc2ccccc12 (configuration not stated),i,47*,-4,0%,-26%,14%
CC(=O)C(=Nc1ccc(Cl)cc1Cl)NNc1cccc(Cl)c1,i,1,19,-25%,22µM*,-47%
CSc1ccc(CCNC(=O)CN2C(=O)COc3ccc(S(=O)(=O)N4CCCCCC4)cc32)cc1,?,-16,.,0%,?,-24%
O=C(CCC1N=C2c3ccccc3N=C(SCc3ccccc3F)N2C1=O)NCc1ccccc1 (configuration not stated),i,-8,.,30%,15%,-2%
COc1ccc(C(=O)N2CCN(CCNC(=O)C(=O)Nc3ccc(Br)cc3)CC2)cc1,?,-21,7,-23%,2%,0%
CCC(=O)N1CCc2cc(Br)cc(S(=O)(=O)N3CCCC(C(=O)O)C3)c21 (configuration not stated),i,21,4,6%,10%,21%
CCn1c(SCC(=O)NCc2ccco2)nnc1-c1ccc(N(C)C)cc1,.,.,.,.,-23%,-26%
COc1cc(-c2ccc3c(=O)c4ccccc4sc3c2)cc(OC)c1OC,i,60*,101,-1%,2%,-17%
COc1ccc(NC(=O)CC2C(=O)N(c3ccc(C)cc3)C(=O)N2CCc2ccccc2)cc1 (configuration not stated),?,-7,.,-2%,?,-25%
CN1CCc2c(sc(NC(=O)Cc3ccccc3)c2C(N)=O)C1,i,-8,-27,-12%,-3%,-44%
COc1ccc(NC(=O)/C(Cl)=C(/Cl)S(=O)Cc2ccccc2)cn1 (configuration not stated),4.5µM*,-28,-131*,2.8µM*,4µM*,7.1µM*
COc1ccc(S[C@@H](CCN2CC[C@H](NC(=O)OCc3ccccc3)CCC2=O)c2ccccc2)cc1,?,-28,0,-32%,13µM*,-39%
COc1cccc(NC(=O)c2oc3ccccc3c2NC(C)=O)c1,i,-33,-55*,54%,-1%,-22%
CC(=O)N1CCCc2cc(S(=O)(=O)N3CCCC(C(=O)N4CCN(c5cc(C)ccc5C)CC4)C3)ccc21 (configuration not stated),25µM*!,3,78,20µM*,13µM*,-4%
CCS(=O)(=O)c1ncc(Cl)c(C(=O)Nc2ccccc2OC)n1,.,-10,-64*,?,3.5µM*,-29%
COc1ccccc1Cc1c(-c2cccc(Br)c2)nc2c(C)cc(Br)cn12,i,-11,?,6%,?,-47%
CCCc1nc2oc3c(Cl)ncnc3c2c2c1CCCC2,?,7,-2,?,0%,-51%
CCOC(=O)C1CCN(Cc2nnnn2CCc2ccccc2)CC1,i,3,-2,3%,20%,4%
SMILES,ATXN viability,D3 ag,D3 antag,ATXN2 expr inh,TGFb SMAD3 inh,HepG2 tox
COC(=O)c1cc(=O)n(Cc2ccco2)c(=Nc2ccc(F)c(Cl)c2)s1,.,-16,-18,28µM*,13µM*,-98%
CCCNC(=O)c1nnsc1S(=O)c1ccc(Cl)cc1 (configuration not stated),.,-21,-78*,?,?,-104%
Cc1nc(N2CCN(S(=O)(=O)c3ccc(Br)cc3)CC2)c2c(C)c(C)sc2n1,i,5,-55*,?,-17%,-8%
O=S(=O)(c1ccccc1)N(CC(O)Cn1c2ccccc2c2ccccc21)c1ccccc1 (configuration not stated),?,7,18,?,?,-40%
c1ccc(CNc2ncnc3ccccc23)cc1,i,33*!,22,-26%,-3%,-4%
CCCCn1nnnc1C(c1ccccc1)N1CCN(CC)CC1 (configuration not stated),i,-7,-4,-8%,.,.
COc1ccc(/C=C2\CN(Cc3ccccc3)C/C(=C\c3ccc(OC)cc3)C2=O)cc1,?,3,5,?,11µM*,-2%
O=C(c1ccc(Br)s1)N1CCN(Cc2ccc3c(c2)OCO3)CC1,i,-57,-95*,-24%,-2%,-9%
CCC1CCCCN1CCCNC(=O)c1cc2c(Cl)nc3ccc(C)cc3c2s1 (configuration not stated),.,-15,.,.,4%,-28%
COc1ccccc1-c1cc(C(=O)N/N=C/c2cccs2)c2ccccc2n1,i,-31,-78*,62%,-5%,-29%
Cc1ccc(CN(C(=O)COc2ccccc2[N+](=O)[O-])c2ccccn2)o1,i,38*,.,38%,-22%,-9%
COc1ccc(S(=O)(=O)N(CCCN2CCOCC2)Cc2ccc(OC)c(OC)c2)cc1,?,-32,-69*,-13%,0%,-5%
COc1ccccc1C1CCN(C(=O)c2ccc(C(C)(C)C)cc2)CC1,i,3,8,17%,13µM*,-58%
CC(C)C[C@H]1CNC(=S)N1CC1CCN(CCC23CC4CC(CC(C4)C2)C3)CC1,?,-45,-72*,-11%,?,-6%
CCCCCN(C(=O)CCC(=O)OCC(=O)N(CC#N)c1ccccc1)c1c(N)n(CCCC)c(=O)[nH]c1=O,i,0,-54*,3%,1%,18%
C=C(NC(=O)C(=C)NC(=O)c1csc(C2=NC3c4csc(n4)C4NC(=O)c5csc(n5)C(C(C)(O)C(C)O)NC(=O)C5CSC(=N5)/C(=C/C)NC(=O)C(C(C)O)NC(=O)c5csc(n5)C3(CC2)NC(=O)C(C)NC(=O)C(=C)NC(=O)C(=C)NC(=O)C(C(C)C)NC2C=Cc3c(C(C)O)cc(nc3C2O)C(=O)OC4C)n1)C(N)=O (configuration not stated),2.7µM*,-6,11,?,8.9µM*,0%
Cc1ncc(CO)c2c1Oc1nc(-c3ccccc3)nc(SCC(=O)N3CCOCC3)c1C2,i,7,45,-2%,?,-12%
CC(C)N1CCN(CC2COc3ccccc3O2)CC1 (configuration not stated),.,3,-50*,.,16%,14%
CCNC(=S)Nc1cc(OCC)c(NC(=O)c2ccco2)cc1OCC,i,3,17,-1%,-27%,-3%
Nc1nc(=O)n([C@@H]2O[C@H](CO)[C@@H](O)[C@@H]2F)cc1I,i,.,.,-4%,.,.
CC(C)C[C@H](CO)Nc1nc(Nc2cccc(Cl)c2)c2ncn(C(C)C)c2n1,22µM*,-12,0,?,?,-58%
